Source: PubChem BioAssay (NCATS)
Records with an inconclusive call do not appear. Active and inactive are the calls of the source. Unless noted, calls follow the shape of the dose curve; as a rule, active = well fitted curve in the direction sought with a large enough effect; inconclusive = small, poorly fitted or top-dose-only effect, or another doubt; inactive = no such curve, though single readings can be large; an effect the other way counts as inactive or inconclusive. Bridge positions count the residues as written; N and C are the ends. Square brackets hold non-standard residues; d marks the D form. Peptide text beside a SMILES is read from it. * marks the point of attachment. Ileψ(thiazoline)Cys = CC[C@H](C)[C@H](N)C1=N[C@H](C(=O)*)CS1; d(aIle) = CC[C@H](C)[C@@H](N)C(=O)O; dOrn = NCCC[C@@H](N)C(=O)O

What was measured:
[1] = AP1 Signaling Pathway (AID 357; active = well fitted curve in either direction with a large enough effect, not every such curve was filed as active;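 also: ME-180 reporter cells stimulated with EGF at its EC50 level; % is scaled to controls: 0 for no effect and ±100 for the full control effect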)
Summary of the method: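 First, ME-180 AP-1-bla cells were cultured overnight at 37 °C in low-serum Opti-MEM. Next, titrated compounds with EC50 EGF were incubated 5 hours. Finally, CCF4 was added for 2.5 hours and the 460/530 nm ratio recorded.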

[2] = NFAT Signaling Pathway (AID 444; active = well fitted curve in either direction with a large enough effect, not every such curve was filed as active;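 also: carbachol stimulus at about its EC50 of 1 µM final; % is scaled to controls: 0 for no effect and ±100 for the full control effect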); details: Jurkat NFAT-bla M1, carbachol, beta-lactamase ratio, 5 h; at 17.2 µM (top of the series) unless noted
Summary of the method: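 Read-out: CCF4 FRET ratio (460 nm/530 nm) after 1 h RT dye loading, used for %activity and AC50 from titration series. Cells: Jurkat NFAT-β-lactamase/M1 line, treated with compound plus 1 uM carbachol for 5 h, 37 °C.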

[3] = Stat Signaling Pathway (AID 446; active = well fitted curve in either direction with a large enough effect, not every such curve was filed as active;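 also: ME-180 cervical cancer cells given 40 pM IL-6 alongside compound; SIE-controlled beta-lactamase reporter measured as 460/530 nm FRET emission ratio; % is scaled to controls: 0 for no effect and ±100 for the full control effect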)
Summary of the method: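 Normalization used AC90 stimulation (300 pM IL-6) and AC90 inhibition (125 nM pan-JAK inhibitor at 40 pM IL-6). The underlying signal is SIE-driven beta-lactamase in ME-180 cells after 5 h IL-6 exposure with compound.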

[4] = biological target: Mitogen-activated protein kinase 10 (Mus musculus) (UniProt Q61831); assay: JNK3 AlphaScreen Assay (AID 530; active = well fitted curve in either direction with a large enough effect, not every such curve was filed as active;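 also: kinase came from lysate of stimulated human HepG2 cells; signal reports phosphorylation of biotinylated GST-cJun 1-79 at Ser73 with 10 µM ATP; % is scaled to controls: 0 for no effect and ±100 for the full control effect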)
Summary of the method: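 qHTS titrations with 15 min compound pre-incubation before adding ATP (10 uM final). Read-out: AlphaScreen of Ser73-phosphorylated biotin-GST-cJun using HepG2 lysate JNK3 activated by IL-1β and TNFα.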

[5] = biological target: 3',5'-cyclic-AMP phosphodiesterase 4B (Homo sapiens) (UniProt Q07343); assay: qHTS Assay for Inhibitors of PDE-IV (AID 607; active = well fitted activation curve with a large enough effect in the main read-out, with a control signal flat, not every such curve was filed as active; also: % of control where 0% means no effect)
Summary of the method: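 HEK293 ACTOne cells with CNG channel (1000/well), endogenous PDE4; membrane potential dye, compounds up to 22.9 uM final. Fluorescence Ex 535/Em 590; RO 20-1724 (100 uM final) as reference.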

[6] = qHTS Assay for Lipid Storage Modulators (AID 1519; calls by dose curve); details: Drosophila S3 cells, BODIPY lipid droplet/cell ratio, laser cytometry, cells loaded with oleic acid
Summary of the method: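 Cells seeded at 5,000 per well were treated with compounds over a concentration series and loaded with oleic acid (400 uM, as added). Lipid droplet fluorescence (488 nm excitation, 500-530 nm channel) was read by laser-scanning cytometry and normalized to 20 uM Triacsin C.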

[7] = biological target: Ubiquitin carboxyl-terminal hydrolase 1 (Homo sapiens) (UniProt O94782); assay: Inhibitors of USP1/UAF1: Pilot qHTS (AID 504865);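 also: rhodamine fluorescence freed from ubiquitin-rhodamine substrate followed over time; top concentration of the series differs between compounds; % is scaled to controls: 0 for no effect and ±100 for the full control effect; nearly all actives have a fitted effect of over 35% in size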
Summary of the method: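 USP1/UAF1 complex (1nM) preincubated with compound 15 min at room temperature, then Ub-Rho substrate (150nM final) added. Fluorescence read kinetically at 480/540 nm, 6 reads every 60 seconds. Buffer: 50mM HEPES pH 7.8, 0.5mM EDTA, 0.1 mg/ml BSA, 1mM TCEP, 0.01% Tween-20.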

[8] = S16 Schwann cell viability assay (CellTiter-Glo assay) (AID 624031);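 also: cellular ATP luminescence as a viability measure; plate controls were DMSO-treated cells for no effect and cell-free wells for full effect; nearly all actives have a fitted effect of over 70% in size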
Summary of the method: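 Native S16 rat Schwann cells, 500-750 cells/well in DMEM with 10% FBS, dosed with compound after overnight culture and incubated 24h at 37 degree Celsius/5% CO2. Viability by CellTiter-Glo luminescence; % activity normalized to no-cell wells and DMSO-treated cells.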

[9] = qHTS profiling for inhibitors of Plasmodium falciparum proliferation (AID 504749);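 also: 0% = DMSO vehicle and full inhibition = artemisinin control; nearly all actives have a fitted effect of over 60% in size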; details: P. falciparum in erythrocytes, SYBR Green DNA, 72 h
Summary of the method: (§1)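 SYBR Green fluorescence of parasite DNA, read after lysis and overnight dark incubation, measured growth over 72 h in erythrocyte culture at 0.3% parasitemia and 2.5% hematocrit. Data normalised to DMSO and 0.29 uM artemisinin, with plate-drift correction.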

[10] = test system: AS120; assay: as above; details: P. falciparum in erythrocytes, SYBR Green DNA, 72 h; series mostly up to 12.8 µM
Summary of the method: as §1

[11] = test system: C2A; assay: as above; details: P. falciparum in erythrocytes, SYBR Green DNA, 72 h; series mostly up to 12.8 µM
Summary of the method: as §1

[12] = test system: CP237; assay: as above; details: P. falciparum in erythrocytes, SYBR Green DNA, 72 h; series mostly up to 12.8 µM
Summary of the method: as §1

[13] = test system: CP238; assay: as above; details: P. falciparum in erythrocytes, SYBR Green DNA, 72 h; series mostly up to 12.8 µM
Summary of the method: as §1

[14] = test system: CP252; assay: as above; details: P. falciparum in erythrocytes, SYBR Green DNA, 72 h; series mostly up to 12.8 µM
Summary of the method: as §1

[15] = test system: FAB9; assay: as above; details: P. falciparum in erythrocytes, SYBR Green DNA, 72 h; series mostly up to 12.8 µM
Summary of the method: as §1

[16] = test system: HB3; assay: as above; details: P. falciparum in erythrocytes, SYBR Green DNA, 72 h; series mostly up to 12.8 µM
Summary of the method: as §1

[17] = test system: JCK; assay: as above; details: P. falciparum in erythrocytes, SYBR Green DNA, 72 h; series mostly up to 12.8 µM
Summary of the method: as §1

[18] = test system: PAD; assay: as above; details: P. falciparum in erythrocytes, SYBR Green DNA, 72 h; series mostly up to 12.8 µM
Summary of the method: as §1

[19] = biological target: Glucocorticoid receptor (Homo sapiens) (UniProt P04150); assay: GR-GFP Redistribution (AID 450;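 active = compounds whose dose series gives a full or clear partial fitted curve of increased nuclear translocation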; also: potency is read from the fitted curve at half-maximal effect); details: U2OS GR-GFP nuclear translocation, laser cytometry, 2 h
[20] = biological target: Glucocorticoid receptor (Homo sapiens) (UniProt P04150); assay: GR-EFC Redistribution (AID 451; calls by dose curve; also: potency is read from the fitted curve at half-maximal effect); details: CHO-K1 GR-EFC translocation, beta-gal luminescence, 2 h
Summary of the method: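 Translocation of GR-ED fusion to nuclear EA restores b-gal, read by luminescence after 1 h room-temperature detection. Engineered CHO-K1 biosensor cells, 1,000/well, exposed 2 h at 37 C to titrations up to 46 uM final.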

[21] = measured here: cell count channel max response
[22] = measured here: lipid channel max response
[23] = at 12.8 µM (top of the series), parasite line A
[24] = at 12.8 µM (top of the series), parasite line B

Chain of 3',5'-cyclic-AMP phosphodiesterase 4B (Homo sapiens) (Q07343 whole entry, looked up): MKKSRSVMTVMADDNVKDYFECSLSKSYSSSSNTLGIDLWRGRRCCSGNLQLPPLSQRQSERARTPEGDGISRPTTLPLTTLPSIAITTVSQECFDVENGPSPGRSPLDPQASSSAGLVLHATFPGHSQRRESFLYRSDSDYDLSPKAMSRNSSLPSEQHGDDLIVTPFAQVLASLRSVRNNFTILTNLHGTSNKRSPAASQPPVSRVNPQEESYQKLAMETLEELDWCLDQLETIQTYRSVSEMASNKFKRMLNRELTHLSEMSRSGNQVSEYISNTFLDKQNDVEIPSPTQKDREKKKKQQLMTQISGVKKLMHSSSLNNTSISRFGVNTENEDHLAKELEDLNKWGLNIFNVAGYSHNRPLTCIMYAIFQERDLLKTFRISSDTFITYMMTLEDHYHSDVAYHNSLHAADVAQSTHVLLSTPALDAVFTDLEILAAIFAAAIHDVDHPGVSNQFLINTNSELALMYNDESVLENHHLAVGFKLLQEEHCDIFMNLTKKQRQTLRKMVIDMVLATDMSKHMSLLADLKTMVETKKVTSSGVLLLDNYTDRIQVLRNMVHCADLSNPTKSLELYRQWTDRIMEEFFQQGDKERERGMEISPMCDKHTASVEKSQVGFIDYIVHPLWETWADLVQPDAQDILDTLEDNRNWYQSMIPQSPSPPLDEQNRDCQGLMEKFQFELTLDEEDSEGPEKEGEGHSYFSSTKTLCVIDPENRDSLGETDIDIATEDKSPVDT
Chain of Glucocorticoid receptor (Homo sapiens) (P04150 whole entry, looked up, the tested form may be a part): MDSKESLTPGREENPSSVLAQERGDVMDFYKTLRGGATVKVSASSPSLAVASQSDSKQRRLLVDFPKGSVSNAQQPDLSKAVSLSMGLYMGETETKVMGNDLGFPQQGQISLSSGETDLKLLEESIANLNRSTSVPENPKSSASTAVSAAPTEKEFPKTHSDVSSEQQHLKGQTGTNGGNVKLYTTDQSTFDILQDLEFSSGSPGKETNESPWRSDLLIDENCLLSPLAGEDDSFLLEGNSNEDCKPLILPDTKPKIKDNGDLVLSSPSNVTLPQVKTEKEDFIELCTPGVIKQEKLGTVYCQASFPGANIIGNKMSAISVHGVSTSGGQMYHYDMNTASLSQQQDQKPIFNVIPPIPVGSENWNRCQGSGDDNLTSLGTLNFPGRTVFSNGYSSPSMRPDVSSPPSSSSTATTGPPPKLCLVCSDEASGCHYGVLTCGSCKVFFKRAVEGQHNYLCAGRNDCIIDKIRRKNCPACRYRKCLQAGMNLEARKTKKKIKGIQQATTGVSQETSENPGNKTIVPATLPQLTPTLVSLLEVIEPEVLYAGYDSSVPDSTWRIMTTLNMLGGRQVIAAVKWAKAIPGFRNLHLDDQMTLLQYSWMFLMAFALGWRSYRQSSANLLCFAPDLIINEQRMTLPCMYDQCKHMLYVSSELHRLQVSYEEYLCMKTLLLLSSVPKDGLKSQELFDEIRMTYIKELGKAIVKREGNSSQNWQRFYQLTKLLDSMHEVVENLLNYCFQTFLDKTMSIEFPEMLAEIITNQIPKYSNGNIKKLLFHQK
Chain of Ubiquitin carboxyl-terminal hydrolase 1 (Homo sapiens) (O94782 whole entry, looked up): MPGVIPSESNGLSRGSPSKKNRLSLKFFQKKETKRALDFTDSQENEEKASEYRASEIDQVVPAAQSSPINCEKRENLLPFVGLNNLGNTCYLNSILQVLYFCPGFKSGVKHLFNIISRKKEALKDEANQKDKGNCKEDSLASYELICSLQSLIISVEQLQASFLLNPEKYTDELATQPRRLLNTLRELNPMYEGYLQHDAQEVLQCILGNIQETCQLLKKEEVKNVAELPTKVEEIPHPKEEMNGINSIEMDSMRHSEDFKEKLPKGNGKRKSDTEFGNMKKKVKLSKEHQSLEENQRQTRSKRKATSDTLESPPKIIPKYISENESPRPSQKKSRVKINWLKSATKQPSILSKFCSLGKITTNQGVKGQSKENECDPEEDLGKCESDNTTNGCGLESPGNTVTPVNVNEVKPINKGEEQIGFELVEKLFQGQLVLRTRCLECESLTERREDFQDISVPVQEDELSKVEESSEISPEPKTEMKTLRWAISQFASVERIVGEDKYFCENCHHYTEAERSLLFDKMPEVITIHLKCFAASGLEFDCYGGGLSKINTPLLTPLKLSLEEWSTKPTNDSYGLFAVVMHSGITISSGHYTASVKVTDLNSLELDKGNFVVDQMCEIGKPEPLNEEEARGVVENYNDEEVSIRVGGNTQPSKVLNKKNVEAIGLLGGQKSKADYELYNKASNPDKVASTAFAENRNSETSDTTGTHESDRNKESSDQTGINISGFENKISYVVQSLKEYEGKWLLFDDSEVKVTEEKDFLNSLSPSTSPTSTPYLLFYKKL

c1ccc2c(c1)CCC[C@@H]2C1=NCCN1
inactive: outcome [1] | activity change, negative = inhibition [2] 4.55% | outcome [3] | Potency [4] | outcome [5] | activity change, negative = inhibition ([6]; at 25.7 µM (top of the series)) 1.29% | Potency [7] | outcome [8] | activity, negative = inhibition ([9]; at 28.7 µM (top of the series), parasite line A) 13.7% | activity, negative = inhibition ([9]; at 28.7 µM (top of the series), parasite line B) -0.664% | Potency [10] | Potency [11] | Potency [12] | Potency [13] | Potency [14] | Potency [15] | Potency [16] | Potency [17] | Potency [18]
6.92%: max response [6, 22]
4.77%: max response [6, 21]

CO[C@@H]1C[C@H](O[C@H]2[C@@H](C)[C@H](O[C@@H]3O[C@@H](C)C[C@@H](N(C)C)[C@@H]3OC(C)=O)[C@H](C)C[C@]3(CO3)C(=O)[C@H](C)[C@H](OC(C)=O)[C@H](C)[C@H](C)OC(=O)[C@@H]2C)O[C@H](C)[C@@H]1OC(C)=O
-6.43%: max response [6, 21]
-9.02%: max response [6, 22]
inactive: outcome [1] | activity change, negative = inhibition [2] 11.7% | outcome [3] | outcome [5] | activity change, negative = inhibition ([6]; at 25.7 µM (top of the series)) -1.3% | Potency [7] | outcome [8] | activity, negative = inhibition [9, 23] -21.7% | activity, negative = inhibition [9, 24] -14.9% | Potency [10] | Potency [11] | Potency [12] | Potency [13] | Potency [14] | Potency [15] | Potency [16] | Potency [17] | Potency [18]

C[C@@H]1[C@H](C)CC[C@@]2(C(=O)O)CC[C@]3(C)C(=CC[C@H]4[C@@]5(C)CC[C@@H](O)C(C)(C)[C@@H]5CC[C@@]43C)[C@@H]12
inactive: outcome [1] | activity change, negative = inhibition [2] -17.6% | outcome [3] | Potency [19] > 20.6 µM | Potency [20] > 20.6 µM | outcome [5] | activity change, negative = inhibition ([6]; at 25.7 µM (top of the series)) -4.31% | Potency [7]
-6.67%: max response [6, 21]
-11%: max response [6, 22]

Cn1c(-c2ccc3c(c2)OCO3)cc(=O)c2ccccc21
-2.71%: max response [6, 22]
-4.86%: max response [6, 21]
inactive: outcome [1] | activity change, negative = inhibition [2] -10.6% | outcome [3] | Potency [19] > 20.6 µM | Potency [20] > 20.6 µM | Potency [4] | activity change, negative = inhibition ([6]; at 25.7 µM (top of the series)) 2.22% | Potency [7]

CC1(C)S[C@@H]2[C@H](NC(=O)[C@@H](N)c3ccc(O)cc3)C(=O)N2[C@H]1C(=O)O
-7.54%: max response [6, 21]
inactive: outcome [1] | activity change, negative = inhibition [2] -4.29% | outcome [3] | Potency [4] | outcome [5] | activity change, negative = inhibition ([6]; at 25.7 µM (top of the series)) -0.615% | Potency [7]
-10.4%: max response [6, 22]

COc1cc(C2Oc3cc(C4Oc5cc(O)cc(O)c5C(=O)C4O)ccc3OC2CO)ccc1O (configuration not stated)
5.37%: max response [6, 21]
24.8%: max response [6, 22]
inactive: outcome [1] | activity change, negative = inhibition [2] 22.6% | outcome [3] | Potency [19] > 20.6 µM | activity change, negative = inhibition ([6]; at 57.5 µM (top of the series)) 18.7%

CC[C@H](C)[C@H](N)C1=N[C@H](C(=O)N[C@@H](CC(C)C)C(=O)N[C@@H](CCC(=O)O)C(=O)N[C@@H](C(=O)N[C@H]2CCCCNC(=O)[C@@H](CC(N)=O)NC(=O)[C@@H](CC(=O)O)NC(=O)[C@@H](Cc3cnc[nH]3)NC(=O)[C@@H](Cc3ccccc3)NC(=O)[C@@H]([C@@H](C)CC)NC(=O)[C@@H](CCCN)NC2=O)[C@@H](C)CC)CS1 ({Ileψ(thiazoline)Cys}-LE[d(aIle)]K[dOrn][d(aIle)][dF][dH][dD][dN]; lactam 4-C)
-6.65%: max response [6, 22]
inactive: outcome [1] | activity change, negative = inhibition [2] 1.53% | outcome [3] | Potency [4] | outcome [5] | activity change, negative = inhibition ([6]; at 25.7 µM (top of the series)) -0.807% | outcome [8] | activity, negative = inhibition [9, 23] 0.552% | activity, negative = inhibition [9, 24] 7.07% | Potency [10] | Potency [11] | Potency [12] | Potency [13] | Potency [14] | Potency [15] | Potency [16] | Potency [17] | Potency [18]
-6.25%: max response [6, 21]
